ELG1 DNA repair: inhibitors of ELG1-dependent DNA repair in HEK293T cells; HEK293T ELG1-luciferase reporter, luminescence, 16 h; DNA damage induced by 5-fluorouridine; Potency, µM (titrated, usually from 46.1 µM), hits mostly inhibitors; 2.3% of 330,000 active; further: nearly all actives have a fitted effect of over 55% in size
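Cells (2,000 per well) received 5-fluorouridine plus test compound or DMSO and were incubated 16 hr at 37 °C, 5% CO2. Luciferase activity was read by luminescence 30 min after ONE-Glo addition; signal suppression marked inhibition of damage-induced ELG1 function.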
RORgamma inh: inhibitors of mouse ROR gamma transcriptional activity | Potency, µM (doses to about 53.6 µM), hits mostly inhibitors | 5.4% of 310,000 active | Drosophila S2 Gal4-RORgamma UAS-luciferase reporter, 20 h; further: nearly all actives have a fitted effect of over 60% in size
Target sequence (P51450 whole entry, looked up, the tested form may be a part): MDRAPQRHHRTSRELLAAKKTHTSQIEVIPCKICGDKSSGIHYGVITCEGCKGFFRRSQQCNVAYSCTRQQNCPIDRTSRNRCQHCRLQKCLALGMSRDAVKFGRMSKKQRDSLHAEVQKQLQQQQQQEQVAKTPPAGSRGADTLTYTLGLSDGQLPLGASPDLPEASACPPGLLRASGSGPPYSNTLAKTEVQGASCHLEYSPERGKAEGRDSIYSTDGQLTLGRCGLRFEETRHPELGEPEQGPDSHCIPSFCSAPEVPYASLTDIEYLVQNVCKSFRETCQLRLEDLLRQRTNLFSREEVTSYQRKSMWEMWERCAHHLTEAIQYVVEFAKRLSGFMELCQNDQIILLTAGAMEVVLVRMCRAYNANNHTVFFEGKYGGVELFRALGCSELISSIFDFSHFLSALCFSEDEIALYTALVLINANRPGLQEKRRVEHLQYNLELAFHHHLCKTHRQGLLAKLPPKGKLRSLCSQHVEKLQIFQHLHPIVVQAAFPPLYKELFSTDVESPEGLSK
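Stable Schneider cell line, Gal4 DNA-binding domain fused to ROR gamma, UAS-luciferase. Cmpd 1 hr RT → CuSO4 700 uM final → 20 hr RT → luciferase reagent 10 min → luminescence.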
VP16 counter: counter-screen for ROR gamma inhibitors: Gal4-VP16 reporter. Potency, µM (highest dose often 53.6 µM), most hits filed as inhibitors. 3.5% of 310,000 active. Drosophila S2 Gal4-VP16 UAS-luciferase, luminescence, 20 h;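 further: Gal4-VP16 expression switched on by copper sulfate through the metallothionein promoter; nearly all actives have a fitted effect of over 50% in size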
IL-1B inflam inh: inhibitors of inflammasome signaling (IL-1 beta secretion) | THP-1 LPS/ATP IL-1B secretion, AlphaLISA, 16 h; stronger effect = lower value | activity change, % at 57.5 µM | 4.7% of 360,000 active; in the data active means activity change below about -50%; inconclusive means mostly about -30% to -49%
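THP-1 cells pretreated 1 hr with compounds (up to 57.5 uM final), then stimulated with LPS (250 ng/mL final) plus ATP (1.25 mM final); secreted IL-1B measured by AlphaLISA after 16 hr, decreased signal indicating inhibition.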
DT40 TDP1 CPT: DT40-hTDP1 cell growth loss with CPT; chicken DT40 Tdp1-/-;hTDP1 cells + 20 nM CPT, ATP luminescence, 48 h; Potency, µM (top dose mostly 46.2 µM), most hits filed as inhibitors; 12% of 420,000 active; further: nearly all actives have a fitted effect of over 55% in size
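Cell growth measured by CellTiter-Glo luminescence after a minimum 48 h, 37 C compound exposure with 20 nM CPT in Tdp1-knockout DT40 cells stably expressing hTDP1, seeded 400/well; qHTS titration format.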
DT40 TDP1 no CPT: qHTS for Inhibitors of human tyrosyl-DNA phosphodiesterase 1 (TDP1): qHTS in cells in absence of CPT | DT40 Tdp1-/- hTDP1 cells, no CPT, ATP luminescence, 48 h | Potency, µM (series often up to 46.2 µM), most hits filed as inhibitors | 15% of 420,000 active; further: nearly all actives have a fitted effect of over 55% in size
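Readout: luminescence from CellTiter-Glo after 30 min in the dark at RT. Cells: DT40 Tdp1-/- with stable hTDP1, 400/well. Exposure: compounds alone, ≥48 hr, 37 °C.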
Of the large screens only hits and unclear results are named; the others gave an inactive call. In the library only some 21% were active in any assay of this set; here they are far more common. Unless noted, the call rests on the fitted dose curve; in most records, active means well fitted curve in the direction sought with a large enough effect; inconclusive means small, poorly fitted or top-dose-only effect, or another doubt; inactive means no such curve, though single readings can be large; an effect the other way counts as inactive or inconclusive.

CN(C)Cc1ccccc1-c1nc(NC2CC2)c2ccccc2n1	DT40 TDP1 CPT inconclusive, DT40 TDP1 no CPT inconclusive (no result: ELG1 DNA repair, IL-1B inflam inh)
CCOc1ccc(NC(=O)CSc2nnc3c(n2)[nH]c2ccc(S(=O)(=O)N4CCCCC4)cc23)cc1	DT40 TDP1 CPT 12.6µM, DT40 TDP1 no CPT 15.8µM (no result: ELG1 DNA repair, RORgamma inh, VP16 counter, IL-1B inflam inh)
O=c1[nH]c2ccccc2nc1/C=C/c1ccc(F)cc1	ELG1 DNA repair inconclusive, DT40 TDP1 CPT inconclusive, DT40 TDP1 no CPT inconclusive
COc1c(F)c(F)c(C(=O)Nc2ccc(N3CCN(Cc4ccccc4)CC3)cc2)c(F)c1F	ELG1 DNA repair inconclusive, DT40 TDP1 CPT 16µM, DT40 TDP1 no CPT 11µM
CCOc1cc2sc(N3CCC(C(=O)Nc4ccc(C)cc4C)CC3)nc2cc1Br	DT40 TDP1 CPT 7.3µM, DT40 TDP1 no CPT 21µM (no result: ELG1 DNA repair, RORgamma inh, VP16 counter, IL-1B inflam inh)
COc1ccc(NC(=O)c2oc3ccccc3c2NC(=O)c2cc3ccccc3o2)c(OC)c1	none (no result: ELG1 DNA repair, RORgamma inh, VP16 counter, IL-1B inflam inh)
C(=C\c1ccccn1)/c1ccncc1	ELG1 DNA repair inconclusive
COc1ccc(NC(=O)c2ccc(CN3CCc4ccccc4C3)cc2)cc1OC	ELG1 DNA repair inconclusive, DT40 TDP1 CPT inconclusive
O=C(CSc1nc(-c2ccc(F)cc2)cc(C(F)(F)F)n1)NCc1ccccc1	none (no result: ELG1 DNA repair, RORgamma inh, VP16 counter, IL-1B inflam inh)
Cc1ccc2nc(/C(C#N)=C\c3ccc(Oc4ccc(C(F)(F)F)cc4[N+](=O)[O-])cc3)[nH]c2c1	ELG1 DNA repair inconclusive, DT40 TDP1 CPT inconclusive, DT40 TDP1 no CPT 10.3µM
CCOC(=O)c1ccc(CN(Cc2ccccc2)S(=O)(=O)c2ccc(C)cc2)cc1	DT40 TDP1 CPT 29.1µM, DT40 TDP1 no CPT 16.4µM (no result: ELG1 DNA repair, RORgamma inh, VP16 counter, IL-1B inflam inh)
CCOc1ccccc1CNCc1ccc(C(=O)O)cc1	none
CCOc1ccc(C(C)=O)cc1N1C(=O)C2C3C=CC(C3)C2C1=O (stereo not drawn)	none
Brc1cccc(-c2n[nH]c(-c3ccccc3)n2)c1	ELG1 DNA repair inconclusive, IL-1B inflam inh inconclusive, DT40 TDP1 CPT inconclusive, DT40 TDP1 no CPT 23.1µM
Cn1cc(-c2cc3n(n2)CCC(=O)N3CCCC(=O)Nc2ccccc2F)c2ccccc21	DT40 TDP1 CPT inconclusive, DT40 TDP1 no CPT 23.1µM (no result: ELG1 DNA repair, RORgamma inh, VP16 counter, IL-1B inflam inh)
N#Cc1ccc(CN2CC3(CCN(C(=O)c4cnccn4)CC3)C2)cc1	none (no result: ELG1 DNA repair, IL-1B inflam inh)
COc1cc(OC)cc(C(=O)NNC(=O)c2ccc3ccccc3n2)c1	ELG1 DNA repair inconclusive, DT40 TDP1 CPT 5.17µM, DT40 TDP1 no CPT 5.17µM (no result: RORgamma inh, VP16 counter)
C[C@H]1CN(Cc2ccccc2)C(=O)[C@@H]1CC(=O)Nc1ccccc1	none (no result: ELG1 DNA repair, RORgamma inh, VP16 counter)
C[C@@H]1CN=C2N(CCNC(=O)CCC3CCCCC3)[C@H](Cc3ccc(O)cc3)CN21	ELG1 DNA repair inconclusive, DT40 TDP1 CPT 13µM, DT40 TDP1 no CPT 16µM
Cc1cc(Cl)ccc1OCC(=O)N(Cc1ccc(N(C)C)cc1)CC1CCCO1 (stereo not drawn)	DT40 TDP1 CPT inconclusive, DT40 TDP1 no CPT 25.9µM (no result: ELG1 DNA repair, RORgamma inh, VP16 counter, IL-1B inflam inh)
O=C1CC(c2ccccc2)CC(O)=C1C=NCc1ccccc1 (stereo not drawn)	none
O=C(Nc1ccc2c(c1)OCO2)C1Cc2c(-c3ccc4c(c3)OCO4)ccnc2O1 (stereo not drawn)	DT40 TDP1 CPT 6.51µM, DT40 TDP1 no CPT 6.51µM (no result: ELG1 DNA repair, RORgamma inh, VP16 counter)
CC1CCN(c2ccccc2NC(=O)c2cc([N+](=O)[O-])ccc2N2CCOCC2)CC1	ELG1 DNA repair inconclusive, DT40 TDP1 CPT inconclusive, DT40 TDP1 no CPT 16µM (no result: RORgamma inh, VP16 counter)
NC1=NC2OC(CO)C(O)C2O1 (stereo not drawn)	none (no result: ELG1 DNA repair, RORgamma inh, VP16 counter)
COc1ccccc1CNc1nc(NCC2CC2)nc2ccsc12	IL-1B inflam inh -83, DT40 TDP1 CPT 10µM, DT40 TDP1 no CPT 21µM (no result: ELG1 DNA repair, RORgamma inh, VP16 counter)
CC(=O)c1ccc(NS(=O)(=O)c2ccc(C(C)(C)C)cc2)cc1	RORgamma inh inconclusive, DT40 TDP1 CPT inconclusive, DT40 TDP1 no CPT inconclusive
Cc1ccc(NC2=CC(=O)CC(c3ccc(Cl)cc3)C2)cc1 (stereo not drawn)	RORgamma inh inconclusive, VP16 counter inconclusive, DT40 TDP1 CPT inconclusive, DT40 TDP1 no CPT 12µM
Cc1nn(-c2ccccc2)c(Cl)c1C(=O)OCC(=O)NCCc1ccc(S(N)(=O)=O)cc1	ELG1 DNA repair inconclusive (no result: RORgamma inh, VP16 counter)
Cc1ccc(N(Cc2ccccc2)C(=O)c2cc(S(=O)(=O)N3CCOCC3)ccc2N2CCCC2)cc1	DT40 TDP1 CPT 20.6µM, DT40 TDP1 no CPT 20.6µM (no result: RORgamma inh, VP16 counter)
